Out of some 96,000 compounds screened, about 19,000 (20%) were called active.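 How the source made its calls: active means blocking of liver enzyme CYP2C9 beyond about 50% at 5 µM (limit read from the data); inactive means the rest.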 A selection follows.
Molecular target: Cytochrome P450 2C9 (Homo sapiens) (UniProt P11712)
Assay: blockers of cytochrome P450 2C9 activity – biochemical, luminescence, ADME assay, primary screen (AID 777)
Conditions: CYP2C9 Supersomes, luciferin-H conversion, at 5 µM, active compounds read high

Sequence of Cytochrome P450 2C9 (Homo sapiens) (P11712 whole entry, looked up): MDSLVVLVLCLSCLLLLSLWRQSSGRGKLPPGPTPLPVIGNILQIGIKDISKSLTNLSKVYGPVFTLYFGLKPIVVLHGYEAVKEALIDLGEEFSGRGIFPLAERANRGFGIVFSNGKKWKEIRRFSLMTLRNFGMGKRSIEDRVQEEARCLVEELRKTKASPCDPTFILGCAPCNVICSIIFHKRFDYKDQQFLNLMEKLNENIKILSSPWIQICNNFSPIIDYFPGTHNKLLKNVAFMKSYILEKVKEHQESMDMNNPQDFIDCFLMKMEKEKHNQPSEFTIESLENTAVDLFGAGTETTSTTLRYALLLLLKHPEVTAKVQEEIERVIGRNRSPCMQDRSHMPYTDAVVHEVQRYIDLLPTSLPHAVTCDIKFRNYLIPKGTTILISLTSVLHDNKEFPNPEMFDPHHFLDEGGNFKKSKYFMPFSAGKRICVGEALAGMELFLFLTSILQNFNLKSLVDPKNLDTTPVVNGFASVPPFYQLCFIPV

SMILES | inhibition
c1ccc(CSc2nnc(-c3ccco3)c(-c3ccco3)n2)cc1 | 72.9% (active)
O=C1C(C=NCC2CCCO2)=C(O)c2ccccc21 (stereo not drawn) | 3.5% (inactive)
Cc1cc2[nH]ncc2cc1NC(=S)NC(=O)c1ccccc1 | 97.8% (active)
CCOc1cc(N2CCOCC2)c(OCC)cc1NC(=O)COC(=O)[C@H](Cc1c[nH]c2ccccc12)NC(C)=O | 45.8% (inactive)
CC1CCc2c(sc(NC(=O)c3ccc(Cn4cc(Br)cn4)o3)c2C(N)=O)C1 (stereo not drawn) | 81.5% (active)
Cc1ccc(C(c2nnnn2C(C)(C)C)N2CCc3ccccc3C2)cc1 (stereo not drawn) | -5.7% (inactive)
CN(C)/C=C/C(=O)c1ccccc1F | 14.6% (inactive)
CC1CCCN(C(=O)Cn2c(=O)oc3ccccc32)C1 (stereo not drawn) | 7.8% (inactive)
O=C(CN1CCOCC1)N1CCCc2c1c(=O)oc1ccc(OCc3ccccc3)cc21 | 72.5% (active)
O=C(NCc1ccccc1)C1C(=O)N(Cc2ccccc2)C(=O)C1C1(O)CCCC1 (stereo not drawn) | 33.6% (inactive)
CCOC(=O)CCc1c(C)c(C#N)c2[nH]c3ccccc3n2c1=O | 64.1% (active)
O=C(CN1C(=O)C2C3C=CC(C3)C2C1=O)NCC1COc2ccccc2O1 (stereo not drawn) | -1.1% (inactive)
CCn1c(SCC(=O)Nc2ccc3c(c2)OCCO3)nc2c(c1=O)SC(C)C2 (stereo not drawn) | 92.9% (active)
CCOC(=O)C1(S(=O)(=O)c2ccc(Cl)cc2)CCN(Cc2ccccc2)CC1 | 21.8% (inactive)
O=C(CSc1nc2ncccc2[nH]1)Nc1ccc2c(c1)OCCO2 | 95.5% (active)
CCN(CC(=O)Nc1ccccc1OC)C(=O)Cn1cnc2ccccc2c1=O | 14.4% (inactive)
OCCN1CCOCCOCCN(CCO)CCN(CCO)CC1 | 12.8% (inactive)
COc1ccc(C2CC(=O)n3c(nc4ccccc43)S2)cc1OC (stereo not drawn) | 14.4% (inactive)
O=c1nc2s/c(=C\c3ccco3)c(=O)n2nc1Cc1ccccc1 | -5.6% (inactive)
CC1CCc2c(sc3c2C2=NS(=O)(=O)CCN2C=N3)C1 (stereo not drawn) | 6.8% (inactive)
CC1CCN(C(=O)Cn2cc(C(=O)c3ccco3)c3ccccc32)CC1 | 28.3% (inactive)
O=c1c2[nH]c3ccc(Cl)cc3c2ncn1Cc1ccccn1 | 17.6% (inactive)
Cn1c(=O)[nH]c(=O)c2c1nc(N(CCO)Cc1ccccc1)n2Cc1ccccc1Cl | 25.8% (inactive)
CCCCOc1ccc(C(=O)NCc2ccncc2)cc1 | 58.4% (active)
COc1ccccc1C(=O)C(O)c1ccccc1OC (stereo not drawn) | -2.8% (inactive)

SMILES | inhibition
O=c1c(F)cn(C2CCCO2)c(=O)n1Cc1ccccc1Cl (stereo not drawn) | 15.2% (inactive)
CC(=O)Nc1ccc(N2C(=O)CCC2=O)cc1C | 16.4% (inactive)
O=c1ccn(Cc2ccccc2Cl)cc1 | -5.8% (inactive)
Cc1c(Nc2nc3ccccc3nc2NS(=O)(=O)c2cccs2)c(=O)n(-c2ccccc2)n1C | 47.6% (inactive)
N#C/C(=C(\O)CCl)c1nnc2n1CCCCC2 | 3.8% (inactive)
O=Cc1c(N2CCN(c3cccc(Cl)c3)CC2)nc2ccccn2c1=O | 49.1% (inactive)
COCc1[nH][nH]c(=O)c1C=Nc1ccc(F)cc1F | -10% (inactive)
CCN1CCC(=NNC(=O)c2ccc(C)c([N+](=O)[O-])c2)CC1 | 7.3% (inactive)
CC(C)C(=O)Nc1ccc2c(c1)oc1ccccc12 | 1.8% (inactive)
Cn1c2c(c(=O)n(C)c1=O)[C@@H]1c3c(ccc4ccccc34)OC[C@@H]1CO2 | 18.4% (inactive)
O=C1N=C2SCCN2/C1=C\c1c(Cl)cccc1Cl | 8.7% (inactive)
COc1ccc(-n2nnnc2SCC(=O)Nc2ccccc2)cc1 | -7.3% (inactive)
C=CCn1c(SCC(=O)c2ccc(Br)cc2)nnc1C(C)NC(=O)Cc1ccc(OC)cc1 (stereo not drawn) | 30.7% (inactive)
CCOC(=O)c1ccc(N2C(=O)CC(N(C)Cc3ccccc3)C2=O)cc1 (stereo not drawn) | -9.5% (inactive)
CCOc1ccc(NC(=O)C2CC(=O)N=C(N)S2)cc1 (stereo not drawn) | -2.4% (inactive)
Nc1c(C(=O)NCc2ccccc2)sc2nc3c(cc12)C(=O)CCC3 | 6% (inactive)
CCOC(=O)CSc1nnc(NC(=O)c2cccc(S(=O)(=O)N3CCCCC3)c2)s1 | 35.5% (inactive)
COc1c(C(=O)N2CCCC2)ccc2ccccc12 | -19.3% (inactive)
COC(=O)CCSc1cc([N+](=O)[O-])cc2c1c(C1OCCS1)nn2-c1ccccc1 (stereo not drawn) | 34.3% (inactive)
O=C(Nc1cccn(Cc2c(Cl)cccc2Cl)c1=O)c1ccc(Cl)cc1 | 71.8% (active)
Cc1cc(C(=O)Nc2ccccc2N2CCOCC2)c2ccccc2n1 | 58.2% (active)
Cn1nnnc1SCC(=O)N1CCN(Cc2ccccc2)CC1 | 1.6% (inactive)
COCCNC(=O)c1snc2ccc(Cl)cc12 | -11.2% (inactive)
Cc1csc(NC(=O)C2CCCN2C(=O)OCC(C)C)n1 (stereo not drawn) | 21.7% (inactive)
CC(C)(C)n1nnnc1C(c1cccs1)N(Cc1cccnc1)CC1CCCO1 (stereo not drawn) | 19.7% (inactive)

SMILES | inhibition
COc1ccccc1-c1nnc(SCC(=O)Nc2ccccc2)o1 | -62.2% (inactive)
O=C1c2cccc3cccc(c23)N1CN1CCN(c2ccccn2)CC1 | -43% (inactive)
COc1ccc(-n2nc(C(=O)NCC(=O)Nc3cccc(C)n3)c3ccccc3c2=O)cc1 | 23.8% (inactive)
CNC(=O)c1nnc(Cc2ccc(Cl)cc2)o1 | 5% (inactive)
COc1ccccc1Nc1nc(N)nc(CN(C)C2CCCCC2)n1 | -18.4% (inactive)
COc1ccccc1CNS(=O)(=O)c1ccc(C)cc1 | -159% (inactive)
Cc1c(NC(=O)/C=C/C(=O)O)cccc1[N+](=O)[O-] | -2.8% (inactive)
O=C(Cc1ccc(-n2c(=O)[nH]c3ccccc3c2=O)cc1)N1CCN(c2cccc(Cl)c2)CC1 | 57.5% (active)
COc1ccc(/C=N/Nc2nc3ccccc3o2)cc1OC | -48.5% (inactive)
Cn1c(CNC(=O)C(C)(C)C)nc2ccccc21 | -13.1% (inactive)
COC(=O)CSC1=C(C#N)C(c2ccccc2OC)C(C(=O)OC)C(=O)N1 (stereo not drawn) | 24% (inactive)
COc1ccc(-c2c(C(C)=O)c(C)nc3sc4c(=O)n(-c5ccc(C)cc5)nnc4c23)cc1 | 85.6% (active)
COC(=O)c1c(-c2ccc(C)cc2)csc1N | 31.9% (inactive)
Cc1cccc(OCCCC(=O)Nc2ccc(S(=O)(=O)N3CCCC3)cc2)c1 | 65.2% (active)
CN1CCN(Cc2c(O)ccc3c2oc(=O)c2ccccc23)CC1 | -22.3% (inactive)
O=C(O)CC(c1ccccc1)n1cnnn1 (stereo not drawn) | -7.7% (inactive)
CCOc1nc(OCC)nc(-n2cc(-c3ccccc3)nn2)n1 | 15.3% (inactive)
COc1ccc(C(=O)n2nc(-c3ccc(C)cc3)nc2N)cc1OC | -9.5% (inactive)
CCOC(=O)CSC1=C(C#N)C(c2ccco2)C(C(=O)OCc2ccccc2)=C(C)N1 (stereo not drawn) | 95.5% (active)
CC(c1ccco1)N(C(=O)COc1ccccc1[N+](=O)[O-])c1ccccn1 (stereo not drawn) | 8.1% (inactive)
O=C(COC(=O)c1ccc(Oc2ccccc2)cc1)Nc1nnc(-c2ccccc2)o1 | 89.1% (active)
O=C(c1cccc(C(=O)N2CCc3ccccc32)n1)N1CCc2ccccc21 | 8.6% (inactive)
CCCCc1c(O)nc2n(c1=O)CCS2 | -21.9% (inactive)
Cn1c(=NC(=O)CSCC(=O)N2CCCCC2)sc2ccccc21 | -39.3% (inactive)
Cc1c(Cl)c([N+](=O)[O-])nn1Cc1ccc(C(=O)N/N=C\c2cc(Cl)ccc2O)o1 | 41.2% (inactive)

SMILES | inhibition
CCOC(=O)c1sc(=S)n(-c2cccc(OC)c2)c1N | -20.4% (inactive)
O=C(Nc1nn(Cc2ccccc2F)cc1Br)c1cccs1 | 8% (inactive)
COCc1nnc(NC(=O)CS(=O)(=O)Cc2ccccc2)s1 | 24% (inactive)
CCOC(=O)c1ccc2c(c1)nc(SCC(=O)NC(C)C)n2CC | 62.3% (active)
COC(=O)CNC(=O)c1ccccc1F | -2.7% (inactive)
Cc1ccc(NC(=O)CN2CCC3(O)CCCCC3C2c2ccc3c(c2)OCO3)c(C)c1 (stereo not drawn) | 90.4% (active)
COc1cc(OC)nc(NC(=O)CCl)n1 | -14.2% (inactive)
c1cc(-n2cnnn2)ccc1NC1=NCCC1 | -26.8% (inactive)
O=C(CCc1ccccc1)Nc1cccc(-c2nnc(-c3ccco3)o2)c1 | 19.3% (inactive)
CC1CCC(NC(=O)c2ccc(N3CCCC3=O)cc2)CC1 (stereo not drawn) | 5.2% (inactive)
CC(C)(C)c1csc(NC2=NS(=O)(=O)c3ccccc32)n1 | 17.4% (inactive)
Cn1c(=O)c2c(nc(N3CCCCCC3)n2CC(O)COc2ccc(Cl)cc2)n(C)c1=O (stereo not drawn) | 20% (inactive)
O=C(NCCc1ccccn1)c1ccc(COc2ccccc2)o1 | 13.4% (inactive)
N#C/C=C\Oc1ccc(Cl)cc1N | -10.4% (inactive)
C=CCn1c(SCC(=O)/C(C#N)=C(\C)N)nc2sc(C)c(C)c2c1=O | 38.5% (inactive)
COc1ccccc1NS(=O)(=O)N(C)C | -23% (inactive)
Brc1cnc(N2CCCC2)nc1N1CCCCC1 | -15.1% (inactive)
CCOc1ccccc1N(CC(=O)Nc1ccccc1C(=O)OC)S(C)(=O)=O | 6.7% (inactive)
COC(=O)CSc1snnc1-c1ccc(Cl)c(Cl)c1 | 6.6% (inactive)
CSc1cccc(NC(=O)CSc2ccccc2)c1 | 73.2% (active)
O=c1[nH]c2ccccc2n2c(-c3ccccc3)nnc12 | 62% (active)
CN1CCN(S(=O)(=O)c2ccc(N3CCN(S(=O)(=O)c4cccs4)CC3)nc2)CC1 | 49.3% (inactive)
Cc1ccc(S(=O)(=O)/N=C(\CN2CCOCC2)N2CCOCC2)cc1 | 7.1% (inactive)
